Data as given in PubChem BioAssay (EPA / NIEHS).
Results filed as inconclusive are left out. Calls of active or inactive are those of the source. The calls were made as follows, unless noted: active = hit-call score of the fitted dose curve at least 0.9, where 1 is the maximum; inconclusive = response in the unintended direction; inactive = score below 0.9.

Target: Agonist Androgen Response Element (ARE), AR (gene 367) (UniProt P10275)
Test: OT_AR_ARELUC_AG_1440: Odyssey Thera (OT) 24-hour CHO-K1 Luciferase Assay for Agonist Androgen Response Element (ARE) (AID 2283379)
Outline: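 Readout: luciferase bioluminescence from CHO-K1 ARE-luc cells, measured 24 h post-dosing; agonism = increased mean luminescence vs DMSO controls, fitted in positive direction.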

Agonist Androgen Response Element (ARE), AR (gene 367), sequence (P10275 whole entry, looked up): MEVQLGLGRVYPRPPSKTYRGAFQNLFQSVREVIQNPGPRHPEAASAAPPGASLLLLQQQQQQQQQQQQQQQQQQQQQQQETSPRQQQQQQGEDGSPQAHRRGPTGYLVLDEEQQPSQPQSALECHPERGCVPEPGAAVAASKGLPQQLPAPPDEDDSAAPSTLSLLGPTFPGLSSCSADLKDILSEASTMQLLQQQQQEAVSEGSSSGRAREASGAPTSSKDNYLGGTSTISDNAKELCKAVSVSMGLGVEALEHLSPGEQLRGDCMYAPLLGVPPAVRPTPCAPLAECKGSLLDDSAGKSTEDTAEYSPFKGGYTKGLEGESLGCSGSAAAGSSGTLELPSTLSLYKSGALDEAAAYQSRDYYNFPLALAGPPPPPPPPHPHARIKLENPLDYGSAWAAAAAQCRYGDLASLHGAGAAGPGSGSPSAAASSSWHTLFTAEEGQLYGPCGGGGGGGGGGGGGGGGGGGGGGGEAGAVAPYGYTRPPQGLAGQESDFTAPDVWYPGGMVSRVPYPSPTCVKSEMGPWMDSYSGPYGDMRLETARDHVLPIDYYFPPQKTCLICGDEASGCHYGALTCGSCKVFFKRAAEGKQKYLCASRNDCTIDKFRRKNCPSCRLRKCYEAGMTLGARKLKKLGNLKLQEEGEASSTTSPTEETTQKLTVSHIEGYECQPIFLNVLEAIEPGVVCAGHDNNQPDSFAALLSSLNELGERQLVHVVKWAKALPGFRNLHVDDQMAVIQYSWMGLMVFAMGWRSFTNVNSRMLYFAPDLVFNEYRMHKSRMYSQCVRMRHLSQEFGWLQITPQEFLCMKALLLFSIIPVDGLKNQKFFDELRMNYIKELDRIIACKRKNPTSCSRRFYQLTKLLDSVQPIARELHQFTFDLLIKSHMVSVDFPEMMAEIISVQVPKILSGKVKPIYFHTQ

| Structure (SMILES) | outcome |
| --- | --- |
| OCC1CCCO1 (stereo not drawn) | inactive |
| CCN=C1C=CC(=C(c2ccc(N(CC)CC)cc2)c2ccc(N(CC)CC)cc2)c2ccccc21 | inactive |
| CCCCCCCC/C=C\CCCCCCCC(=O)OCC(O)CO (stereo not drawn) | inactive |
| F[Si-2](F)(F)(F)(F)F | inactive |

Target: Estrogen receptor beta (Homo sapiens) (UniProt Q92731)
Test: OT_ER_ERbERb_1440: Odyssey Thera (OT) 24-hour HEK293T Protein-Complementation Assay for Estrogen Receptor-beta/-beta Homodimer (AID 2283380);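 also: fluorescence gain from ER beta LBD homodimer complementation read by laser scanning cytometry; scored as signal increase over DMSO baseline for both agonists and antagonists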
Outline: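 Fluorescence increase, nuclear for agonists or whole-cell for antagonists, relative to DMSO vehicle, quantified by laser scanning cytometer after fixation and Draq5 staining. Readout from 24 h treatment of HEK293T cells carrying complementation-paired ER beta LBD (aa 310-547).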

Estrogen receptor beta (Homo sapiens), sequence (Q92731 whole entry, looked up, the tested form may be a part): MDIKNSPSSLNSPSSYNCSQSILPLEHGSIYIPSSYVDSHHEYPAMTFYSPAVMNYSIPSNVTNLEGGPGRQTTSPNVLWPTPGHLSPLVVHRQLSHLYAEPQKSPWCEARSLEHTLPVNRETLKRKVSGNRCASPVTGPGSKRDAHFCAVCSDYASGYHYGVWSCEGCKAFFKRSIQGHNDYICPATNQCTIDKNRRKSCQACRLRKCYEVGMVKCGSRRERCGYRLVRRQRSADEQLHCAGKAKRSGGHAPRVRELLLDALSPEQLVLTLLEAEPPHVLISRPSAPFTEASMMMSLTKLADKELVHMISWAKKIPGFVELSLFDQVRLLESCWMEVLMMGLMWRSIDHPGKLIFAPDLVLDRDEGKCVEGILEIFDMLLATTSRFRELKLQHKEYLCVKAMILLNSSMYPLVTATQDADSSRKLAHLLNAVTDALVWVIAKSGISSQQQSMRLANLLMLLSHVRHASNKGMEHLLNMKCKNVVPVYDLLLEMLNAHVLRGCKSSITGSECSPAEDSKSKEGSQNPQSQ

| Structure (SMILES) | AC50 | outcome |
| --- | --- | --- |
| CC(C)Nc1ccc(NC(C)C)c2c1C(=O)c1ccccc1C2=O | 19.1 µM (active) |  |
| CCCCC(CC)COC(=O)c1ccc(N(C)C)cc1 (stereo not drawn) |  | inactive |
| CCc1cc(Cc2cc(CC)c(N)c(CC)c2)cc(CC)c1N |  | inactive |
| CC(C)(C)c1cc(Cc2cc(C(C)(C)C)c(O)c(C(C)(C)C)c2)cc(C(C)(C)C)c1O |  | inactive |
| CCOC(OCC)OCC |  | inactive |
| OCC1CCCO1 (stereo not drawn) |  | inactive |
| CCOC(=O)C1CC(=O)C(=C(O)C2CC2)C(=O)C1 (stereo not drawn) |  | inactive |
| CCN=C1C=CC(=C(c2ccc(N(CC)CC)cc2)c2ccc(N(CC)CC)cc2)c2ccccc21 |  | inactive |
| CCCCCCCC/C=C\CCCCCCCC(=O)OCC(O)CO (stereo not drawn) |  | inactive |
| F[Si-2](F)(F)(F)(F)F |  | inactive |

Target: Estrogen receptor (Homo sapiens) (UniProt P03372)
Test: OT_ERa_GFPERaERE_0480: Odyssey Thera (OT) 8-hour HeLa Transcription Induction Assay for Estrogen Receptor (AID 2283381; active = hit-call score of the fitted dose curve at least 0.9, where 1 is the maximum; inactive = score below 0.9)
Outline: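 Fluorescence microscopy with high-content image analysis measures ERE-driven GFP induction in HeLa cells at 8 h post-dose. Increases fitted against DMSO baseline.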

Estrogen receptor (Homo sapiens), sequence (P03372 whole entry, looked up): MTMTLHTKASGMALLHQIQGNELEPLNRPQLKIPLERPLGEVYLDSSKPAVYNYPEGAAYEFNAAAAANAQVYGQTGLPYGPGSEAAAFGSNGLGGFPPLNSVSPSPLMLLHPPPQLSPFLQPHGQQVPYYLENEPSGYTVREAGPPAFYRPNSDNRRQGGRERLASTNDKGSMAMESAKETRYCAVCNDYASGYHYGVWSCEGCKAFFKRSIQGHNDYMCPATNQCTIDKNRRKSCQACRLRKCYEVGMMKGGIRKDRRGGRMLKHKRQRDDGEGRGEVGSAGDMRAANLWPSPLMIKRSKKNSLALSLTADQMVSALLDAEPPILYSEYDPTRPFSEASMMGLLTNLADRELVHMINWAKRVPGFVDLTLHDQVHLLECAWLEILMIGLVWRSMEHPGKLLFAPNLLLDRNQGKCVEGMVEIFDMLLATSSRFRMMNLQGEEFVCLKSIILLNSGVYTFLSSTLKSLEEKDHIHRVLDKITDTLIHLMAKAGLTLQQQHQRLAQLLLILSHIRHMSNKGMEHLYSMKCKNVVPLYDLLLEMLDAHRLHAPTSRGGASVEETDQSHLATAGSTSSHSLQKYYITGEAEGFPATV

| Structure (SMILES) | outcome |
| --- | --- |
| CCCCC(CC)COC(=O)c1ccc(N(C)C)cc1 (stereo not drawn) | inactive |
| CCCCOC(=O)[C@H](C)O | inactive |
| CCc1cc(Cc2cc(CC)c(N)c(CC)c2)cc(CC)c1N | inactive |
| CC(C)(C)c1cc(Cc2cc(C(C)(C)C)c(O)c(C(C)(C)C)c2)cc(C(C)(C)C)c1O | inactive |
| Cc1ccc([N+](=O)[O-])c(C)c1 | inactive |
| N#Cc1ccccc1O | inactive |
| CCOC(OCC)OCC | inactive |
| OCC1CCCO1 (stereo not drawn) | inactive |
| CCCCOC(=O)C(C)O (stereo not drawn) | inactive |
| CCOC(=O)C1CC(=O)C(=C(O)C2CC2)C(=O)C1 (stereo not drawn) | inactive |
| CCN=C1C=CC(=C(c2ccc(N(CC)CC)cc2)c2ccc(N(CC)CC)cc2)c2ccccc21 | inactive |
| CCCCCCCC/C=C\CCCCCCCC(=O)OCC(O)CO (stereo not drawn) | inactive |
| CC(C)OC=O | inactive |
| F[Si-2](F)(F)(F)(F)F | inactive |

Target: Estrogen receptor (Homo sapiens) (UniProt P03372)
Test: OT_ERa_GFPERaERE_0120: Odyssey Thera (OT) 2-hour HeLa Transcription Induction Assay for Estrogen Receptor (AID 2283382)
Outline: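 Fluorescence-microscopy images of the GFP-ERα/ERE reporter, scored by high-content image algorithms, give the readout. HeLa exposure lasted 2 h, and only signal increase over DMSO was fitted.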

| Structure (SMILES) | outcome | AC50 |
| --- | --- | --- |
| CC(C)Nc1ccc(NC(C)C)c2c1C(=O)c1ccccc1C2=O | inactive |  |
| CCCCC(CC)COC(=O)c1ccc(N(C)C)cc1 (stereo not drawn) | inactive |  |
| CCCCOC(=O)[C@H](C)O | inactive |  |
| CCc1cc(Cc2cc(CC)c(N)c(CC)c2)cc(CC)c1N | inactive |  |
| CC(C)(C)c1cc(Cc2cc(C(C)(C)C)c(O)c(C(C)(C)C)c2)cc(C(C)(C)C)c1O | inactive |  |
| Cc1ccc([N+](=O)[O-])c(C)c1 | inactive |  |
| N#Cc1ccccc1O | inactive |  |
| CCOC(OCC)OCC | inactive |  |
| OCC1CCCO1 (stereo not drawn) | inactive |  |
| CCCCOC(=O)C(C)O (stereo not drawn) |  | 2.95 µM (active) |
| CCOC(=O)C1CC(=O)C(=C(O)C2CC2)C(=O)C1 (stereo not drawn) | inactive |  |
| CCN=C1C=CC(=C(c2ccc(N(CC)CC)cc2)c2ccc(N(CC)CC)cc2)c2ccccc21 | inactive |  |
| CCCCCCCC/C=C\CCCCCCCC(=O)OCC(O)CO (stereo not drawn) | inactive |  |
| CC(C)OC=O | inactive |  |
| F[Si-2](F)(F)(F)(F)F | inactive |  |

Target: Bile acid receptor (Homo sapiens) (UniProt Q96RI1)
Test: OT_FXR_FXRSRC1_0480: Odyssey Thera (OT) 8-hour HEK293T Protein-Complementation Assay for Farnesoid X receptor/SRC-1 Co-activator (AID 2283383)
Outline: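 Binding of FXR to coactivator SRC-1 was read as fluorescence from a reconstituted split reporter in HEK293T cells, 8 h after chemical addition. Only increases in signal versus DMSO were fit.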

Bile acid receptor (Homo sapiens), sequence (Q96RI1 whole entry, looked up): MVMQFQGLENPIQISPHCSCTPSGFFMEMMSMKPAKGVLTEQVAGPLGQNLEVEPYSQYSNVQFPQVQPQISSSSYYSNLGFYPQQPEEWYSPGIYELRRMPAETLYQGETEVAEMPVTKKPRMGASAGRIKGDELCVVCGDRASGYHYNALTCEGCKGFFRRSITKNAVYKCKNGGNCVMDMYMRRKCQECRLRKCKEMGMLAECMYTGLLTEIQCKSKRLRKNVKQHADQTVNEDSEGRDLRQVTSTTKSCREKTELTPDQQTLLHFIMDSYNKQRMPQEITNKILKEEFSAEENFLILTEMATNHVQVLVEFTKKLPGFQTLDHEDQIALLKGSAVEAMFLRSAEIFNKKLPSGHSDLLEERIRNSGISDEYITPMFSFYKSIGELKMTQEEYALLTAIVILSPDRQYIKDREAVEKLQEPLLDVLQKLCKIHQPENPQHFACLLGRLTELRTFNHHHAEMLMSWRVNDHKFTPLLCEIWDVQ

| Structure (SMILES) | AC50 | outcome |
| --- | --- | --- |
| CCCCC(CC)COC(=O)c1ccc(N(C)C)cc1 (stereo not drawn) | 32.7 µM (active) |  |
| CCc1cc(Cc2cc(CC)c(N)c(CC)c2)cc(CC)c1N | 11.8 µM (active) |  |
| CC(C)(C)c1cc(Cc2cc(C(C)(C)C)c(O)c(C(C)(C)C)c2)cc(C(C)(C)C)c1O |  | inactive |
| OCC1CCCO1 (stereo not drawn) |  | inactive |
| CCCCOC(=O)C(C)O (stereo not drawn) |  | inactive |
| CCOC(=O)C1CC(=O)C(=C(O)C2CC2)C(=O)C1 (stereo not drawn) |  | inactive |
| CCCCCCCC/C=C\CCCCCCCC(=O)OCC(O)CO (stereo not drawn) | 70.9 µM (active) |  |
| CC(C)OC=O |  | inactive |
| F[Si-2](F)(F)(F)(F)F |  | inactive |

Target: Bile acid receptor (Homo sapiens) (UniProt Q96RI1)
Test: OT_FXR_FXRSRC1_1440: Odyssey Thera (OT) 24-hour HEK293T Protein-Complementation Assay for Farnesoid X receptor/SRC-1 Co-activator (AID 2283384)
Outline: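 Protein-fragment complementation: FXR and SRC-1 fused to reporter fragments that reassemble on interaction, read by fluorescence intensity. Human HEK293T cells measured 24 h post-dose; positive-direction fit versus DMSO.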

| Structure (SMILES) | AC50 | outcome |
| --- | --- | --- |
| CC(C)Nc1ccc(NC(C)C)c2c1C(=O)c1ccccc1C2=O | 18.2 µM (active) |  |
| CCCCC(CC)COC(=O)c1ccc(N(C)C)cc1 (stereo not drawn) | 50 µM (active) |  |
| CCc1cc(Cc2cc(CC)c(N)c(CC)c2)cc(CC)c1N |  | inactive |
| CC(C)(C)c1cc(Cc2cc(C(C)(C)C)c(O)c(C(C)(C)C)c2)cc(C(C)(C)C)c1O | 6.6 µM (active) |  |
| Cc1ccc([N+](=O)[O-])c(C)c1 |  | inactive |
| N#Cc1ccccc1O |  | inactive |
| CC(C)OC=O |  | inactive |

Target: Retinoic acid receptor RXR-alpha (Homo sapiens) (UniProt P19793)
Test: OT_NURR1_NURR1RXRa_0480: Odyssey Thera (OT) 8-hour HEK293T Protein Complementation Assay for Nurr1/retinoid X receptor (RXR) (AID 2283385)
Outline: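 Interaction of Nurr1 with RXRα read as reconstituted reporter fluorescence in a HEK293T fragment-complementation system, 8 h post-treatment; increase over DMSO baseline analysed.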

Retinoic acid receptor RXR-alpha (Homo sapiens), sequence (P19793 whole entry, looked up): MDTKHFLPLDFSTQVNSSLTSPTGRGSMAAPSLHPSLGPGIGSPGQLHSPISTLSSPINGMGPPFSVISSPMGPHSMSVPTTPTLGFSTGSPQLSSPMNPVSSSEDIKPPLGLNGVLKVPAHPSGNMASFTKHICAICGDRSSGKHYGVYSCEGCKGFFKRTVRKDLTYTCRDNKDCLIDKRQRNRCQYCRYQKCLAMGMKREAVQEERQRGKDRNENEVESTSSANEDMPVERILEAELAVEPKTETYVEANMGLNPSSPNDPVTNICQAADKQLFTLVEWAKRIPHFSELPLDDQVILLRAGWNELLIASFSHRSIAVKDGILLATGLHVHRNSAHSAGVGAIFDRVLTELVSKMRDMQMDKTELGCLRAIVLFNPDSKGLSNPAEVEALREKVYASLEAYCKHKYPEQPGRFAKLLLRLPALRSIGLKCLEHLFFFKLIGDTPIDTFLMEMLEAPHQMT

| Structure (SMILES) | outcome | AC50 |
| --- | --- | --- |
| CC(C)Nc1ccc(NC(C)C)c2c1C(=O)c1ccccc1C2=O | inactive |  |
| CCCCC(CC)COC(=O)c1ccc(N(C)C)cc1 (stereo not drawn) |  | 77.7 µM (active) |
| CCCCOC(=O)[C@H](C)O | inactive |  |
| CCc1cc(Cc2cc(CC)c(N)c(CC)c2)cc(CC)c1N |  | 11.5 µM (active) |
| Cc1ccc([N+](=O)[O-])c(C)c1 | inactive |  |
| CCCCOC(=O)C(C)O (stereo not drawn) | inactive |  |
| CCOC(=O)C1CC(=O)C(=C(O)C2CC2)C(=O)C1 (stereo not drawn) | inactive |  |
| CCCCCCCC/C=C\CCCCCCCC(=O)OCC(O)CO (stereo not drawn) |  | 71.1 µM (active) |
| CC(C)OC=O | inactive |  |

Target: Retinoic acid receptor RXR-alpha (Homo sapiens) (UniProt P19793)
Test: OT_NURR1_NURR1RXRa_1440: Odyssey Thera (OT) 24-hour HEK293T Protein Complementation Assay for Nurr1/retinoid X receptor (RXR) (AID 2283386)
Outline: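 Gain in fluorescence, fitted relative to DMSO, reflects Nurr1–RXRα association in HEK293T cells after 24 h dosing. Bait and prey are each linked to a reporter-protein fragment that reassembles on interaction.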

| Structure (SMILES) | outcome | AC50 |
| --- | --- | --- |
| CC(C)Nc1ccc(NC(C)C)c2c1C(=O)c1ccccc1C2=O | inactive |  |
| CCCCC(CC)COC(=O)c1ccc(N(C)C)cc1 (stereo not drawn) |  | 76 µM (active) |
| CCCCOC(=O)[C@H](C)O | inactive |  |
| CC(C)(C)c1cc(Cc2cc(C(C)(C)C)c(O)c(C(C)(C)C)c2)cc(C(C)(C)C)c1O | inactive |  |
| N#Cc1ccccc1O | inactive |  |
| CCOC(OCC)OCC | inactive |  |
| CCOC(=O)C1CC(=O)C(=C(O)C2CC2)C(=O)C1 (stereo not drawn) | inactive |  |
| CCCCCCCC/C=C\CCCCCCCC(=O)OCC(O)CO (stereo not drawn) |  | 90.1 µM (active) |
| CC(C)OC=O | inactive |  |
| F[Si-2](F)(F)(F)(F)F | inactive |  |
